Reference: PubChem BioAssay AID581 (PCMD, 2007)
Out of some 62,000 compounds screened, about 95 (0.2%) were called active.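 Rule for the calls: active = inhibition above 20% in each of the two mixture wells holding the compound; inactive = inhibition of 20% or less in either well.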 For the sample, actives were picked, then their nearest neighbours and some compounds at random.

target: Cathepsin G (Homo sapiens) (UniProt P08311); assay: human cathepsin G inhibitors, primary screen, biochemical, pooled compound mixtures, AMC fluorescence (AID 581); conditions: purified enzyme, AMC-tetrapeptide fluorescence, stronger effect = higher value, screened at 5 µM (by protocol);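 note: 0% = enzyme control without mixture and 100% = blank lacking enzyme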
Sequence (P08311 21-244 limits assumed): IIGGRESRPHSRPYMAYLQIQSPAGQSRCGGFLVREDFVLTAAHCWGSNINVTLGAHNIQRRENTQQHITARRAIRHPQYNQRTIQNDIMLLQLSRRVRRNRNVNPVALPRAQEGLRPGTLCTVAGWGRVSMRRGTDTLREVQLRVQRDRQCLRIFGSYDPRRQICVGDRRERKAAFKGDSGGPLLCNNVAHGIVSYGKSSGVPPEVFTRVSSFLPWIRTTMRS

Row | Compound | inhibition
1 | O=C(O)CN(Cc1ccco1)S(=O)(=O)c1ccc(F)cc1 | 6.5% (inactive)
2 | O=C1CCCC(O)=C1C=NCCc1ccccc1 | 33.4% (active)
3 | Cc1cc(C(=O)Nc2c(C)n(C)n(-c3ccccc3)c2=O)cs1 | 8.47% (inactive)
4 | CCOC(=O)c1csc(NC(=O)c2ccc(S(=O)(=O)N3CCCC3)cc2)n1 | -0.28% (inactive)
5 | CN(c1nc2ccccc2n2c(-c3ccco3)nnc12)S(=O)(=O)c1ccccc1 | -5.29% (inactive)
6 | CN(C(=O)c1ccccn1)c1nnc(-c2ccccn2)s1 | 10.6% (inactive)
7 | CCOC(=O)c1ccc(NC(=O)CSc2ncccn2)cc1 | -1.62% (inactive)
8 | O=C(Nc1ccc(S(=O)(=O)N2CCCC2)cc1Cl)C1=COCCO1 | -0.78% (inactive)
9 | CC1(C)Cc2ccccc2-c2nc(CN3CCOCC3)[nH]c(=O)c21 | 3.33% (inactive)
10 | O=C(c1cccnc1NCc1ccccc1)N1CCOCC1 | -5% (inactive)
11 | O=c1c2ccccc2[nH]c(=S)n1CCN1CCC(=C(c2ccc(F)cc2)c2ccc(F)cc2)CC1 | 13.1% (inactive)
12 | Cc1cccc(NC(=O)COc2ccc(Br)cc2C)n1 | 2.75% (inactive)
13 | COCCCn1c2nc3ccccc3nc2c2c(=O)n(Cc3ccc(Cl)cc3)c(C)nc21 | 7.46% (inactive)
14 | Oc1c(C(c2ccccn2)N2CCOCC2)ccc2cccnc12 (stereo not drawn) | 13.3% (inactive)
15 | COc1ccc(C(=O)n2nc(-c3ccc(C)cc3)nc2N)cc1OC | 44% (active)
16 | O=C(CSc1nnc(-c2cccs2)n1Cc1ccco1)c1ccc2c(c1)OCO2 | 7.29% (inactive)
17 | Fc1ccc(Br)cc1/C=N/n1cnnc1 | -0.86% (inactive)
18 | Cc1cc(C)nc(N2C(=O)CC(Cc3ccccc3)C2=O)n1 (stereo not drawn) | -4.68% (inactive)
19 | Cc1c(C(=O)OCC(=O)N(CCC#N)c2ccccc2)oc2c1ccc1ccccc12 | 10.9% (inactive)
20 | O=C(CN1CCOCC1)N1CCCc2c1c(=O)oc1ccc(OCc3ccccc3)cc21 | -5.32% (inactive)
21 | O=C(c1cnn2ccccc12)N1CCc2ccccc21 | 10.9% (inactive)
22 | O=C(CC1CCCCC1)Nc1c2c(nn1-c1ccc(F)cc1)CS(=O)(=O)C2 | -0.2% (inactive)
23 | CC1(N2CCOCC2)CC2(O)C(=[N+]1[O-])CCc1nonc12 (stereo not drawn) | 11.9% (inactive)
24 | COc1ccccc1N1CC(O)=C(c2nc3ccccc3s2)C1=N | -0.35% (inactive)
25 | COc1ccc(S(=O)(=O)NC2(C(F)(F)F)N=C3SCCN3C2=O)cc1 (stereo not drawn) | 11.4% (inactive)

Row | Compound | inhibition
26 | CCCN1CCN(C(=O)Cn2ncc3ccccc32)CC1 | -11.9% (inactive)
27 | N#CC1=C(N)Oc2n[nH]c(CSc3ccccc3)c2C12C(=O)Nc1ccccc12 (stereo not drawn) | 13.8% (inactive)
28 | Cc1occc1C(=O)Nc1nnc(-c2ccncc2)s1 | 39.2% (inactive)
29 | CSc1ccc(S(=O)(=O)Nc2cccc(F)c2)cc1 | -1.91% (inactive)
30 | Cc1ccc2cc3cc(C(=O)N4CCCCCC4)oc3nc2c1 | 8.2% (inactive)
31 | Cc1cc2c(cc1C)NC(c1ccccn1)C1=C(CC(C)(C)CC1=O)N2 (stereo not drawn) | 9.5% (inactive)
32 | O=C1CC(c2ccccc2)CC(O)=C1C=NCCN1CCOCC1 (stereo not drawn) | 14.8% (inactive)
33 | O=C1N(Cc2ccc3c(c2)OCO3)c2ccccc2C1(O)c1c[nH]c2ccccc12 (stereo not drawn) | 1.27% (inactive)
34 | COc1ccc(OC)c(C(=O)c2coc3ccc(OC)cc23)c1 | -10.9% (inactive)
35 | CCN(CCCNC(=O)C1CCN(S(=O)(=O)c2cnc[nH]2)CC1)c1ccccc1 | 14.4% (inactive)
36 | CSCCC1NC2(C(=O)Nc3ccc(Cl)cc32)[C@@H]2C(=O)N(C3CCCC3)C(=O)[C@H]12 (stereo partly drawn) | 17.3% (inactive)
37 | O=C(CNCCO)NC12CC3CC(CC(C3)C1)C2 | 11.2% (inactive)
38 | CCCc1nc2ccccc2c(=O)n1/N=C/c1ccc(O)c(O)c1 | 2.2% (inactive)
39 | O=C(CCCC(=O)N(CC(=O)NC1CCCC1)Cc1ccccc1Cl)Nc1ccccn1 | 7.61% (inactive)
40 | CC(C)(C)n1nnnc1C(c1ccc2ncccc2c1)N1CCSCC1 (stereo not drawn) | -7% (inactive)
41 | Cn1c(=O)[nH]c(=O)c2c1nc(N(CCO)Cc1ccccc1)n2Cc1ccccc1Cl | 5.71% (inactive)
42 | CN(C)c1ccc(CNC23CN4CN(CN(C4)C2)C3)cc1 | -0.235% (inactive)
43 | COc1ccc(C(=O)Nc2ccc(S(=O)(=O)Nc3onc(C)c3C)cc2)cc1OC | -6.97% (inactive)
44 | COc1ccc(C(=O)n2nc(-c3ccc(Cl)cc3)nc2N)cc1OC | 37.8% (active)
45 | CCCCCN(C(=O)NC(=O)Nc1ccccc1C)S(C)(=O)=O | 3.6% (inactive)
46 | CCOC(=O)c1nnn(-c2nonc2OC)c1-c1ccccc1 | -2.37% (inactive)
47 | Cc1cc(N=CC2=C(O)CCCC2=O)no1 | 14.9% (inactive)
48 | ON=C1/C(=N\O)CC2(C/C1=N/O)OCCO2 | -0.38% (inactive)
49 | COCCNc1nc(-n2nc(C)cc2C)nc2sc3c(c12)CCCC3 | -7.79% (inactive)
50 | COc1cccc(N(C(=O)c2ccn[nH]2)C2(C(=O)Nc3c(C)cccc3C)CCCCC2)c1 | 8.21% (inactive)

Row | Compound | inhibition
51 | O=C(NC1(C(F)(F)F)N=C2SCCN2C1=O)c1ccco1 (stereo not drawn) | 3.45% (inactive)
52 | CCOc1ccc(CC(=O)Nc2ccc(S(=O)(=O)Nc3cc(C)on3)cc2)cc1OCC | 6.78% (inactive)
53 | COCC(=O)Nc1nnc(COc2ccccc2)s1 | -21.9% (inactive)
54 | COc1ccc(C2C(C#N)=C(N)Oc3cc(N)ccc32)cc1OC (stereo not drawn) | -2.81% (inactive)
55 | O=C(Cn1c(=O)sc2ccccc21)Nc1ccc2c(c1)OCCO2 | 1.24% (inactive)
56 | COC(=O)Nc1c(C)n(C)n(-c2ccccc2)c1=O | 11.2% (inactive)
57 | COc1cccc2cc(C(C)N(CCCN3CCOCC3)C(=O)Nc3ccc(Cl)cc3)oc12 (stereo not drawn) | 1.68% (inactive)
58 | COc1ccc2c(c1)CCc1c(C(=O)Nc3c(C)n(C)n(-c4ccccc4)c3=O)noc1-2 | 34.3% (active)
59 | O=C(c1cc(-c2cccc(O)c2)on1)N1CCc2ccccc2C1 | 5.56% (inactive)
60 | COc1ccc(C)cc1S(=O)(=O)NC1CCCCC1 | 3.27% (inactive)
61 | COc1ccc(C(=O)Cn2nnc(-c3ccc(N4CCOCC4)cc3)n2)cc1OC | 2.19% (inactive)
62 | CCOC(=O)N1CCN(CC(=O)c2ccc3c(c2)CCN3)CC1 | 10.3% (inactive)
63 | Cc1nnc(SCC(=O)NCCOc2ccc(Cl)cc2)n1-c1ccccc1 | 6.24% (inactive)
64 | CCOC(=O)c1ccc(NC(=O)CS(=O)(=O)c2cn(CC)c3ccccc23)cc1 | 29.3% (active)
65 | COc1ccc(-n2c(SCC(=O)OC(C)C)nnc2-c2ccccn2)cc1 | 7.94% (inactive)
66 | CN1CCN(c2nc3c(c(=O)[nH]c(=O)n3C)n2Cc2cccc3ccccc23)CC1 | 14.6% (inactive)
67 | COc1ccc2c(c1)CCc1c(C(=O)N3CCc4ccccc4C3)noc1-2 | 35% (active)
68 | CCCCn1c(SCc2ncc(-c3ccccc3)o2)nc2cc(S(N)(=O)=O)ccc21 | 13.9% (inactive)
69 | c1ccc2cc(OCCN3CCCC3)ccc2c1 | -4.75% (inactive)
70 | CCOc1c(N2CCCCC2)c(=O)c1=O | -3.4% (inactive)
71 | CCC1SC2=NCCN2C1(O)c1ccc(Cl)cc1 (stereo not drawn) | 1.99% (inactive)
72 | CCC(C)Sc1nc(C)nc2c1c(=O)n(C)c(=O)n2C (stereo not drawn) | 8.64% (inactive)
73 | CC(=O)c1c(C)n(-c2ccc(N(C)C)cc2)c2ccc(OCC(N)=O)cc12 | 8.67% (inactive)
74 | Cc1cccc(-n2c(O)c(C=Nc3ccccc3N)c(=O)[nH]c2=O)c1 | -2.9% (inactive)
75 | Cn1c(=O)c2c(n(Cc3ccccc3)c1=O)NC(=O)C2CC(=O)N1CCc2ccccc2C1 (stereo not drawn) | 4.22% (inactive)

Row | Compound | inhibition
76 | Cc1ccc(CNC(=O)C2CCCN(S(C)(=O)=O)C2)cc1 (stereo not drawn) | -3.54% (inactive)
77 | Cc1ccc(S(=O)(=O)N(C)CC(=O)NC2CCCC2)cc1 | 1.06% (inactive)
78 | Cn1c(-c2ccc(C(=O)c3ccccc3)s2)nc2ccccc21 | 2.31% (inactive)
79 | O=C1Nc2c(Br)cc(Br)cc2C1(O)N1CCOCC1 (stereo not drawn) | 1.49% (inactive)
80 | COCCCNC(=O)CCc1nc2cccnc2n1Cc1ccc(OC)cc1 | 11.7% (inactive)
81 | CN(C)/C=C1/Nc2ccccc2C1=O | -0.82% (inactive)
82 | CN(c1ccc(C(=O)NCCC2=CCCCC2)cc1)S(C)(=O)=O | 1.87% (inactive)
83 | CC1CN(C2CCCCC2)c2nc3c(c(=O)n(C)c(=O)n3C)n2C1 (stereo not drawn) | -2.58% (inactive)
84 | COc1ccc(-c2nc(CS(=O)CC(=O)N3CCc4ccccc4C3)c(C)o2)cc1 (stereo not drawn) | 2.91% (inactive)
85 | O=c1nc(N2CCOCC2)nc2n1CCO2 | 1.08% (inactive)
86 | O=C(c1ccco1)N1CCN=C1SCc1cccc(Cl)c1 | -1.57% (inactive)
87 | Cc1nn(Cc2ccc(Cl)c(Cl)c2)c(C)c1NC(=O)c1cc(C2CC2)on1 | -8.5% (inactive)
88 | O=C(NC1CCCCC1)c1ccc2c(=O)n(CC3CCCO3)c(=O)[nH]c2c1 (stereo not drawn) | -1.31% (inactive)
89 | C/C(N)=C(\C#N)C(=O)NCCc1ccccn1 | 2.5% (inactive)
90 | CNC(=O)n1ccc(C(=O)N2CCCCC2)n1 | 11% (inactive)
91 | O=C1CCC(C(=O)Nc2ccc(OC(F)F)cc2)N1 (stereo not drawn) | 1.46% (inactive)
92 | CC(=O)N1CSCC1C(=O)O (stereo not drawn) | 10.9% (inactive)
93 | CCOC(=O)C1CCCN(C(=O)c2ccc(CS(=O)(=O)c3ccc(Br)cc3)o2)C1 (stereo not drawn) | 7.41% (inactive)
94 | CCN(c1ccc2c(c1)OCO2)S(=O)(=O)c1cc(Br)cc2c1N(C(=O)C1CC1)CC2 | 2.07% (inactive)
95 | CCS(=O)(=O)NCCc1ccc(OC)c(OC)c1 | 13.1% (inactive)
96 | COCCNC(=O)C(C#N)c1nc2ccccc2nc1N1CCN(Cc2ccc3c(c2)OCO3)CC1 (stereo not drawn) | 8.39% (inactive)
97 | CC(C)=C(NC(=O)c1ccco1)C(=O)NCCc1nc2ccccc2[nH]1 | 9.21% (inactive)
98 | COC(=O)c1ccccc1NC(=O)C1CCN(S(=O)(=O)c2cc(OC)ccc2OC)CC1 | 2.31% (inactive)
